The supplement of paper PMC6897291

How the values were obtained:
RIVA [1] = experiment: growth inhibition by drug plus 177Lu-lilotomab satetraxetan (1 - RLU/untreated control) (fraction); higher = stronger inhibition; details: 177Lu-lilotomab satetraxetan 0.5 ug/ml
Method in brief: (§1)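 Growth inhibition was calculated from RealTime-Glo RLU against untreated no-drug wells. Values equal 1 − RLU/mean of 48 untreated no-drug wells per plate, read daily from day 3 after 1 h at 37°C. RIVA and U-2932 cells, with or without 18 h pretreatment by a radiolabelled anti-CD37 antibody conjugate (~600 MBq/mg; 0.5 µg/ml RIVA, 1 µg/ml U-2932), were washed and plated at 3,000 cells/well on compound-printed plates at 10/100 nM (RIVA) or 10/1,000 nM (U-2932).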

U-2932 [2] = experiment: growth inhibition by drug alone (1 - RLU/untreated control) (fraction); higher = stronger inhibition; details: 177Lu-lilotomab satetraxetan 0 ug/ml
Method in brief: as §1

RIVA [3] = experiment: as above; details: 177Lu-lilotomab satetraxetan 0 ug/ml
Method in brief: as §1

U-2932 [4] = experiment: growth inhibition by drug plus 177Lu-lilotomab satetraxetan (1 - RLU/untreated control) (fraction); higher = stronger inhibition; details: 177Lu-lilotomab satetraxetan 1 ug/ml
Method in brief: as §1

| Structure (SMILES) | growth inhibition by drug plus 177Lu-lilotomab satetraxetan (RIVA [1]; 100 nM, time (day): 5) | growth inhibition by drug plus 177Lu-lilotomab satetraxetan (RIVA [1]; 100 nM, time (day): 6) | growth inhibition by drug alone (U-2932 [2]; 10 nM, time (day): 3) | growth inhibition by drug alone (U-2932 [2]; 10 nM, time (day): 4) | growth inhibition by drug alone (U-2932 [2]; 10 nM, time (day): 5) | growth inhibition by drug alone (U-2932 [2]; 10 nM, time (day): 6) | growth inhibition by drug alone (U-2932 [2]; 1000 nM, time (day): 3) | growth inhibition by drug alone (U-2932 [2]; 1000 nM, time (day): 4) | growth inhibition by drug alone (U-2932 [2]; 1000 nM, time (day): 5) | growth inhibition by drug alone (U-2932 [2]; 1000 nM, time (day): 6) | growth inhibition by drug alone (RIVA [3]; 10 nM, time (day): 3) | growth inhibition by drug alone (RIVA [3]; 10 nM, time (day): 4) | growth inhibition by drug alone (RIVA [3]; 10 nM, time (day): 5) | growth inhibition by drug alone (RIVA [3]; 10 nM, time (day): 6) | growth inhibition by drug alone (RIVA [3]; 100 nM, time (day): 3) | growth inhibition by drug alone (RIVA [3]; 100 nM, time (day): 4) | growth inhibition by drug alone (RIVA [3]; 100 nM, time (day): 5) | growth inhibition by drug alone (RIVA [3]; 100 nM, time (day): 6) | growth inhibition by drug plus 177Lu-lilotomab satetraxetan (U-2932 [4]; 10 nM, time (day): 3) | growth inhibition by drug plus 177Lu-lilotomab satetraxetan (U-2932 [4]; 10 nM, time (day): 4) | growth inhibition by drug plus 177Lu-lilotomab satetraxetan (U-2932 [4]; 10 nM, time (day): 5) | growth inhibition by drug plus 177Lu-lilotomab satetraxetan (U-2932 [4]; 10 nM, time (day): 6) | growth inhibition by drug plus 177Lu-lilotomab satetraxetan (U-2932 [4]; 1000 nM, time (day): 3) | growth inhibition by drug plus 177Lu-lilotomab satetraxetan (U-2932 [4]; 1000 nM, time (day): 4) | growth inhibition by drug plus 177Lu-lilotomab satetraxetan (U-2932 [4]; 1000 nM, time (day): 5) | growth inhibition by drug plus 177Lu-lilotomab satetraxetan (U-2932 [4]; 1000 nM, time (day): 6) | growth inhibition by drug plus 177Lu-lilotomab satetraxetan (RIVA [1]; 10 nM, time (day): 3) | growth inhibition by drug plus 177Lu-lilotomab satetraxetan (RIVA [1]; 10 nM, time (day): 4) | growth inhibition by drug plus 177Lu-lilotomab satetraxetan (RIVA [1]; 10 nM, time (day): 5) | growth inhibition by drug plus 177Lu-lilotomab satetraxetan (RIVA [1]; 10 nM, time (day): 6) | growth inhibition by drug plus 177Lu-lilotomab satetraxetan (RIVA [1]; 100 nM, time (day): 3) | growth inhibition by drug plus 177Lu-lilotomab satetraxetan (RIVA [1]; 100 nM, time (day): 4) |
| --- | --- | --- | --- | --- | --- | --- | --- | --- | --- | --- | --- | --- | --- | --- | --- | --- | --- | --- | --- | --- | --- | --- | --- | --- | --- | --- | --- | --- | --- | --- | --- | --- |
| O=C(O[C@@H]1Cc2c(O)cc(O)cc2O[C@@H]1c1cc(O)c(O)c(O)c1)c1cc(O)c(O)c(O)c1 [(-)-Epigallocatechin gallate] | 0.47 | 0.474 |  |  |  |  |  |  |  |  |  |  |  |  |  |  |  |  |  |  |  |  |  |  |  |  |  |  |  |  |  |  |
| Cc1ccc(S(=O)(=O)C=CC#N)cc1 | 0.47 | 0.452 | 0.107 | 0.0923 | -0.0275 | -0.041 | -0.00518 | 0.09 | 0.058 | -0.0332 | 0.0697 | -0.00988 | -0.0606 | -0.287 | 0.12 | 0.0423 | 0.00106 | -0.129 | 0.00206 | 0.0303 | 0.0547 | 0.0948 | 0.00618 | 0.193 | 0.194 | 0.225 | 0.414 | 0.5 | 0.522 | 0.534 | 0.401 | 0.472 |
| Cc1nc(N)sc1-c1ccnc(Nc2ccc(N3CCOCC3)cc2)n1 | 0.498 | 0.487 | 0.00864 | -0.0087 | -0.0373 | -0.101 | 0.0735 | 0.00717 | 0.0172 | 0.253 | -0.0458 | -0.131 | -0.156 | -0.327 | -0.0826 | -0.139 | -0.133 | -0.233 | -0.0148 | 0.00212 | 0.025 | 0.0655 | 0.0555 | 0.0326 | 0.0942 | 0.374 | 0.375 | 0.481 | 0.505 | 0.525 | 0.398 | 0.486 |
| CC(C)(C)c1cnc(CSc2cnc(NC(=O)C3CCNCC3)s2)o1 | 0.373 | 0.353 | -0.112 | -0.121 | -0.0865 | -0.0439 | 0.946 | 0.962 | 0.971 | 0.978 | -0.214 | -0.262 | -0.264 | -0.28 | -0.524 | -0.411 | -0.58 | -0.723 | -0.136 | -0.0562 | 0.00872 | 0.121 | 0.955 | 0.966 | 0.975 | 0.983 | 0.484 | 0.533 | 0.556 | 0.564 | 0.267 | 0.359 |
| Cc1ccc([C@@H]2O[C@H](CO)[C@@H](O)[C@H](O)[C@H]2O)cc1Cc1ccc(-c2ccc(F)cc2)s1 [Canagliflozin] | 0.439 | 0.418 | -0.0178 | -0.0268 | -0.0429 | 0.0177 | -0.0399 | 0.00599 | -0.0361 | -0.0715 | -0.0859 | -0.106 | -0.126 | -0.215 | 0.00364 | -0.0271 | -0.0583 | -0.103 | 0.00296 | 0.0208 | 0.0301 | 0.162 | -0.0686 | 0.0117 | 0.0289 | 0.0944 | 0.342 | 0.476 | 0.499 | 0.519 | 0.383 | 0.437 |
| CNC(=O)c1cc(Oc2ccc(NC(=O)Nc3ccc(Cl)c(C(F)(F)F)c3)cc2)ccn1 [Sorafenib (Nexavar)] | 0.594 | 0.583 | 0.065 | 0.061 | 0.0056 | -0.0896 | 0.0548 | 0.172 | 0.16 | 0.0821 | -0.0351 | -0.0584 | -0.0811 | -0.269 | -0.171 | -0.0734 | -0.0752 | -0.125 | -0.0368 | -0.00107 | -0.00478 | 0.0413 | -0.000329 | 0.177 | 0.189 | 0.145 | 0.328 | 0.487 | 0.498 | 0.507 | 0.415 | 0.561 |
| CN1C(=O)C(Cc2c[nH]c3ccccc23)NC1=S (stereo unspecified) [Necrostatin-1] | 0.476 | 0.476 | 0.00216 | -0.00946 | -0.022 | -0.0551 | -0.0606 | -0.0746 | -0.132 | -0.0624 | -0.0747 | -0.159 | -0.218 | -0.441 | -0.34 | -0.362 | -0.408 | -0.562 | -0.059 | -0.0156 | 0.00349 | 0.0946 | -0.0506 | 0.00685 | 0.0586 | 0.224 | 0.451 | 0.501 | 0.519 | 0.523 | 0.368 | 0.476 |
| CCOc1ccn(-c2ccc(F)cc2)c(=O)c1C(=O)Nc1ccc(Oc2ccnc(N)c2Cl)c(F)c1 | 0.523 | 0.514 | 0.143 | 0.12 | -0.0713 | -0.014 | 0.036 | 0.0178 | -0.127 | -0.209 | 0.0958 | 0.084 | 0.0356 | -0.0223 | -0.0283 | 0.013 | -0.000157 | -0.0616 | 0.12 | 0.152 | 0.188 | 0.258 | 0.0517 | 0.106 | 0.162 | 0.259 | 0.626 | 0.638 | 0.657 | 0.657 | 0.445 | 0.512 |
